# Measured values as given in PubChem BioAssay AID686978 (National Center for Advancing Translational Sciences (NCATS), 2013).
# In all, about 420,000 compounds went through this assay and about 64,000 (15%) were called active. Another 27% or so got no clear call; they are omitted. Calls follow the shape of the dose curve; as a rule, active = well fitted inhibition curve with a large enough effect; inconclusive = small, poorly fitted or top-dose-only effect; inactive = flat fitted curve, though single readings scatter. These entries were drawn from the full list.
# Assay: qHTS for Inhibitors of human tyrosyl-DNA phosphodiesterase 1 (TDP1): qHTS in cells in absence of CPT; also: nearly all actives have a fitted effect of over 55% in size
# Settings: DT40 Tdp1-/- hTDP1 cells, no CPT, ATP luminescence, 48 h; activity change, negative = growth inhibition: at 46.2 µM (top of the series)
# In short: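 Cells were dispensed at 400 per well, compounds added by pin tool, plates incubated ≥48 hr at 37 °C, then CellTiter-Glo added for 30 min at room temperature before luminescence reading. Line: DT40 Tdp1-/- complemented with hTDP1; camptothecin omitted.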
# % is scaled to controls: 0 for no effect and ±100 for the full control effect; potency is read from the fitted curve at half-maximal effect.
SMILES,"activity change, negative = growth inhibition",Potency
CCOc1ccccc1NC(=S)N1CCN(c2cccc(C)c2C)CC1,,8.2 µM (active)
Cc1ccc(NC(=O)COC(=O)CN2CCSC2=O)cc1F,9.29% (inactive),
COc1cc(Cl)c(C)cc1Nc1nnc(-n2nc(C)cc2C)c2ccccc12,-24% (inactive),
CSc1cccc(NC(=S)N(C(C)C)C(C)c2ccccn2)c1 (stereo not given),,8.2 µM (active)
O=C(Nc1ccc(Cl)cc1)c1ccsn1,-26% (inactive),
Cc1cccc(C(=O)NNC(=O)CSc2nnc(C(C)C)n2C)c1,0.652% (inactive),
CCCCNC(=O)OCCSCCS(=O)(=O)c1ccc(Cl)cc1,-14.4% (inactive),
COc1ccc(CCNC(=O)CCCCCNC(=O)N2CCn3c2nc2ccccc23)cc1OC,-26.2% (inactive),
Cc1ccc(Cc2nc(-c3cccc(C)c3)no2)cc1,-22.1% (inactive),
CC(C)c1ccc(C2C(C(=O)c3ccco3)=C(O)C(=O)N2CC2CCCO2)cc1 (stereo not given),-77.9% (active),
c1ccc2cc3[nH]c(CN4CCCCC4)nc3cc2c1,-10.7% (inactive),
Cc1ccc(C(CNC(=O)Nc2ccccc2)N2CCN(C)CC2)cc1 (stereo not given),24.7% (inactive),
O=S(=O)(NCC1CCCO1)c1ccc2ccccc2c1 (stereo not given),-14.2% (inactive),
COc1cccc(CNC(=O)CCc2nc(-c3ccc(C)cc3)no2)c1,-22.7% (inactive),
Cc1ccc(NC(=O)CN2CCc3ccccc3C2)cc1C,0.0925% (inactive),
O=C(NCC(O)c1nc2ccccc2[nH]1)c1ccc(Br)cc1 (stereo not given),-3.34% (inactive),
CCOC(=O)N/N=C/c1cccnc1,-4.41% (inactive),
NS(=O)(=O)c1ccc(NC(=O)C(=O)Nc2ccc3nc4n(c(=O)c3c2)CCCCC4)cc1,8.65% (inactive),
CN(C)c1ccc(/C=N\S(=O)(=O)c2ccccc2)cc1,-3.66% (inactive),
C=CCn1c(C)cc(C2=NNC(=NCC)SC2)c1C,,20.6 µM (active)
Nc1ncnc2c1ncn2[C@@H]1O[C@H](C(=O)N2CCCN(Cc3ccccc3F)CC2)[C@@H](O)[C@H]1O,-25.2% (inactive),
CCN(CC)S(=O)(=O)c1ccc(N2CCOCC2)c(NC(=O)C2COc3ccccc3O2)c1 (stereo not given),,16.4 µM (active)
CCN1CCN(c2cc(C)c3cc(NC(=O)c4cc(Cl)ccc4OC)ccc3n2)CC1,,4.11 µM (active)
Cc1nnc(SCC(=O)NCc2ccccc2)s1,2.12% (inactive),
Cc1ccc(C(=O)N/C(=C/c2cccs2)C(=O)N2CCCCC2)cc1,-18.2% (inactive),
COc1ccc(CNC(=O)C(=O)N2CCC3(CC2)OCCN3S(=O)(=O)c2ccc(C)cc2)cc1,-24.9% (inactive),
COc1cc(C(=O)N2CCOCC2)cc(OC)c1OC,,inactive

SMILES,"activity change, negative = growth inhibition",Potency
Cc1ccc(CN2CCNC(=O)C2CC(=O)NCc2csc(C(C)C)n2)cc1 (stereo not given),-4.7% (inactive),
COc1ccc(Cl)cc1N(CC(=O)N/N=C/c1ccc(OCC(N)=O)cc1)S(C)(=O)=O,-9.15% (inactive),
Cc1ccc(-n2c(SCC(=O)NCCC3=CCCCC3)nc3n[nH]c(C)c3c2=N)cc1Cl,,3.26 µM (active)
Cc1cc(C)n(S(=O)(=O)c2cccc([N+](=O)[O-])c2)n1,-14.9% (inactive),
CCN(CC(=O)NC1CCS(=O)(=O)C1)S(=O)(=O)c1ccccc1 (stereo not given),5.32% (inactive),
CN(C(=O)COC(=O)Cn1cnc2c1c(=O)n(C)c(=O)n2C)C1(C#N)CCCCC1,0.855% (inactive),
Clc1nc(NC2CCCC2)nc(N2CCOCC2)n1,-27.4% (inactive),
CN(C)CCN(C(=O)CN1C(=O)c2ccccc2C1=O)c1nc2cc3c(cc2s1)OCCO3,3.41% (inactive),
Cc1ccc(C2c3[nH]c4ccccc4c3CCN2C(=O)c2cccc(C)c2)cc1 (stereo not given),,18.4 µM (active)
CCCCOc1ccc(C(=O)NCc2ccncc2)cc1,-49% (inactive),
Cc1cc(NC(C)C)n2c(nc3ccccc32)c1C#N,-24.2% (inactive),
C[C@@H]1O[C@@H](OC[C@H]2O[C@@H](Oc3c(-c4cccc(O)c4O)oc4cc(O)cc(O)c4c3=O)[C@H](O)[C@@H](O)[C@@H]2O)[C@H](O)[C@H](O)[C@H]1O,-5.29% (inactive),
O=C(NCC(=O)N1CCN(c2ncc(C(F)(F)F)cc2Cl)CC1)c1ccc(Br)o1,,18.4 µM (active)
CCOC(=O)Cc1csc(NC(NC(=O)OCC)(C(F)(F)F)C(F)(F)F)n1,-14.5% (inactive),
O=C(Cc1ccc(F)cc1)NC1CCCC1,-18.7% (inactive),
O=C(CSCc1ccccc1)Nc1ccccc1,-7.06% (inactive),
CC(C)C[C@H]1CN=C(Nc2ccccc2)N1CC1CCCCC1,,16.4 µM (active)
Cc1cc(OCCCC(=O)NCCN2C(=O)S/C(=C\c3cccnc3)C2=O)ccc1Cl,,4.61 µM (active)
CCOC(=O)c1sc(NC(=O)C(CC)Sc2nccn2C)nc1C (stereo not given),-23.3% (inactive),
COc1cccc(CNC(=O)c2cc(=O)[nH]c3ccc(S(=O)(=O)N4CCCCC4)cc23)c1,-11.7% (inactive),
CN1CCN(C(=O)CCc2ncc(C(F)(F)F)cc2Cl)CC1,-0.628% (inactive),
O=C1[C@H]2[C@@H](c3ccc(F)cc3)N3C(=O)N(c4ccc(C(F)(F)F)cc4)C(=O)[C@@]3(Cc3ccccc3)[C@H]2C(=O)N1C1CCCCC1,,11.6 µM (active)
CSCCC(NC(=O)COc1ccccc1)C(=O)OCc1ccc(Cl)cc1 (stereo not given),-13.5% (inactive),
O=C(CN1C(=O)NC2(CCCCCC2)C1=O)Nc1ccc([N+](=O)[O-])cc1,,18.4 µM (active)
C(=N\N1CCN(c2ccccn2)CC1)/C1=C(N2CCOCC2)C(=C/c2ccccc2)/CC1,,16.4 µM (active)
CCC1CCCCN1C(=O)CSc1nc2c(c(=O)n(C)c(=O)n2C)n1C (stereo not given),-29.5% (inactive),
COc1ccc(Cc2nnc(SCC(=O)Nc3ccc(C)c(Cl)c3)[nH]c2=O)cc1,-11.1% (inactive),

SMILES,"activity change, negative = growth inhibition",Potency
COc1ccc(OCCn2ccnc2C)cc1,13.3% (inactive),
Cc1cc(C)cc(NS(=O)(=O)c2ccc3[nH]cc(C(=O)N4CCCCC4)c(=O)c3c2)c1,-20% (inactive),
Nc1ccc2nc3c(=O)[nH]c(=S)[nH]c3nc2c1,-13.9% (inactive),
Cc1ccc(C(=O)CSc2nnc(Cn3nnc4ccccc43)n2C)cc1,-16.1% (inactive),
Cc1cc(Nc2ccccc2)n(C(=O)c2ccc(N)cc2)n1,-5.11% (inactive),
O=C(CC(NCCN1CCOCC1)C(=O)O)Nc1cccc(Cl)c1 (stereo not given),0.483% (inactive),
COc1ccc(S(=O)(=O)N2CCN(C(=O)c3cccs3)CC2)cc1OC,-24.8% (inactive),
CC(C)NC(=O)NC(=O)CSc1nnc(-c2ccccc2F)n1N,14.1% (inactive),
CC(C)(C)C(=O)CSc1ccc(S(=O)(=O)N2CCCC2)cn1,-12% (inactive),
COc1ccc(-n2nc3c(N4CCC(C(=O)NCc5ccccc5)CC4)nnc(C)c3c2C)cc1,0.177% (inactive),
CO[C@]1(NC(=O)CSC(F)F)C(=O)N2C(C(=O)O)=C(CSc3nnnn3CCO)CO[C@H]21,-3.78% (inactive),
Cc1cc(C)c(-c2c(O)c3ccccc3n(C)c2=O)c(C)c1,-15.9% (inactive),
CC1CC1C(=O)OCC(=O)Nc1cccc(F)c1 (stereo not given),7.03% (inactive),
Cc1nnc(NC(=O)CCCOc2ccccc2)s1,-5.9% (inactive),
CN(CC(=O)NCCc1ccc(S(N)(=O)=O)cc1)CC(=O)Nc1ccc(F)c(F)c1F,-17.4% (inactive),
CCOC(=O)N1CCN(S(=O)(=O)c2ccc(-n3cnnn3)cc2)CC1,-12.2% (inactive),
CC1CCCCC1NC(=O)CCS(=O)(=O)c1cccc2nonc12 (stereo not given),-13.7% (inactive),
O=C(NCCCN1CCOCC1)c1cc(-c2cccc(O)c2)on1,-18.6% (inactive),
COC(=O)C(CC(=O)Nc1cc(C)ccc1C)Nc1ccccc1OC (stereo not given),,inactive
C/C(=N\N(C)C)c1ccc(OCCOc2ccc([N+](=O)[O-])cc2)cc1,,25.9 µM (active)
O=C(CSc1nnc(-c2cccnc2)n1CCc1ccccc1)NCc1ccccc1,-0.184% (inactive),
O=C1NC(=O)C(CCc2ccccc2)(c2ccccc2)N1 (stereo not given),-19.1% (inactive),
Cc1nn(-c2ccccc2)c(Cl)c1/C=C/C(=O)c1ccc(O)cc1,,16.4 µM (active)
Cc1cccc(C(=O)OCC(=O)NCC(C)C)c1O,-2.49% (inactive),
COc1ccc(C)cc1S(=O)(=O)Nc1cc2c3c(c1)CCC(=O)N3CCC2,-20.7% (inactive),
O=c1cc(O)nc(SCc2ccccc2Cl)[nH]1,0.667% (inactive),
Cc1ccc(SCC2=NNC(=O)C2)cc1,-8.57% (inactive),

SMILES,"activity change, negative = growth inhibition",Potency
CC(C)n1c(=O)[nH]c2cc(C(=O)Nc3ccccc3)ccc21,-17% (inactive),
CC(=O)N1C(=O)/C(=C2\SC(=S)N(NC(=O)c3ccc(O)cc3)C2=O)c2ccccc21,-6.31% (inactive),
O=C(COC(=O)c1ccc(S(=O)(=O)N2CCc3ccccc3C2)cc1)NC(=O)NCc1ccco1,-28.8% (inactive),
CCc1cccc(C)c1NS(=O)(=O)c1cc(Br)cnc1N,,18.4 µM (active)
O=C(NCC1Cc2cc(F)cc(-c3cnccn3)c2O1)C1COc2ccccc2O1 (stereo not given),-7.45% (inactive),
Cc1ccc(-n2c(C)nnc2SCC(=O)NC2CC2)cc1,0.716% (inactive),
COc1ccc(S(=O)(=O)Nc2ccc3c(c2)OCO3)cc1Cl,-29.2% (inactive),
CC(C)(C)S(=O)(=O)c1ccccc1-c1noc(-c2ccccc2)c1C(N)=O,4.59% (inactive),
O=C(/C=C/c1ccc(Cl)c([N+](=O)[O-])c1)c1ccc(O)cc1,,4.61 µM (active)
COc1ccc(Cl)cc1N(CC(=O)N1CCCCC1)S(C)(=O)=O,-8.52% (inactive),
COC(=O)C1=C(C(=O)OC)C2(OC1c1ccc(Br)cc1)C(=O)c1ccccc1C2=O (stereo not given),9.73% (inactive),
O=c1c(Cl)c(NC2CC2)cnn1-c1ccccc1,-1.63% (inactive),
Cc1ccc(S(=O)(=O)C(C#N)c2nc3ccccc3nc2N2CCCC2)cc1C (stereo not given),-22.9% (inactive),
C[C@@H]1ON(C)[C@H]2C[C@H]3c4cc(N5CCN(C)CC5)ccc4CCN3C(=O)[C@@H]12,0.647% (inactive),
CC(Nc1nc(C(F)(F)F)nc2ccccc12)c1cccs1 (stereo not given),,20.6 µM (active)
O=C1c2cccc3cccc(c23)C(=O)N1CCCCCc1n[nH]c(=S)o1,-12.8% (inactive),
C/C(=N\NC(=S)NC(C)C)c1ccc(C(C)(C)C)cc1,,20.6 µM (active)
CC12C(=O)N(n3cnnc3)C(=O)C1C1C=CC2C1 (stereo not given),,inactive
O=C(NCCS(=O)(=O)NCc1ccc(Cl)cc1)c1ccccc1,-6.22% (inactive),
Cc1ccc(S(=O)(=O)N(c2cccc(C)c2)C2CCS(=O)(=O)C2)cc1 (stereo not given),-4.69% (inactive),
Cc1ccnc(N)c1,-12.1% (inactive),
NC(=O)C1(N2CCCCC2)CCN(C(=O)c2ccc(C#Cc3ccccc3)o2)CC1,-29.5% (inactive),
O=C(CCS(=O)(=O)Cc1ccccc1)Nc1ccc2c(c1)OCCO2,-0.997% (inactive),
COCc1[nH]nc2c1C(C1C=CCCC1)C(C#N)=C(N)O2 (stereo not given),,20.6 µM (active)
